According to ChEMBL document CHEMBL1201862, “PubChem BioAssay data set” (2004):

Species: Mus musculus
Test: Confirmation Concentration-Response Assay for Epigenetic Modulators.
Format: functional

Potency, active:
COc1ccc(C)cc1/N=N/c1ccc(O)c2ncccc12 77.1 µM
CC(C)C(=O)NC(c1ccco1)c1cc(Cl)c2cccnc2c1O (centres undefined) 341 µM
CC(C)C(=O)NC(c1ccc(Cl)cc1Cl)c1ccc2cccnc2c1O (centres undefined) 73.2 µM
COc1cccc(C(=O)NC(c2ccco2)c2cc(Cl)c3cccnc3c2O)c1 (centres undefined) 77.1 µM
